# Measurements reported in PubChem BioAssay (NCI).
# About 83,000 compounds went through this panel and 20% of them were active in at least one assay; those are over-represented in the sample as a whole.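 Activity criterion: percent growth below 10, measured after cells in 96-well plates were exposed to a single compound concentration for 48 hours.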 Values without a mark were called inactive. Activity calls are given as the source filed them.
# System: HT29 colon
# Test: NCI-60 one-dose screen, 48 h (100 = growth as untreated, 0 = no growth, -100 = all killed)
# Conditions: 10 µM unless noted
row,SMILES,growth
1,COc1ccc2c(c1)c(-c1noc(-c3cn(C)c4ncc(F)cc34)n1)cn2C,78.2%
2,O=C(N/N=C\c1cc(Cl)ccc1O)N/N=C/c1cc(Cl)ccc1O,93.9%
3,O=C(O)c1ccccc1C(F)(F)F,107%
4,CS(=O)(=O)c1cccnn1,89.7%
5,O=C(Nc1ccc(Oc2ccc(F)cc2)c(Cl)c1)c1cccnn1,76.7%
6,CCC(Br)(CC)C(=O)c1ccc(OCC(=O)O)c(Cl)c1Cl,110%
7,NC(=O)c1cccc(-c2ccc(S(=O)(=O)Nc3ccc4c(c3)N(C(=O)C3CC3)CCC4)cc2)c1,13.6%
8,C#CCC(C(=O)OCC)C(=O)OCC,103%
9,O=[N+]([O-])c1cc(CCl)ccc1OCCBr,96.7%
10,O=C(O)c1cn(C2CC2)c2cc(N3CCN(Cc4cc(Cl)ccc4O)CC3)c(F)cc2c1=O,44.9%
11,Cc1ccc(C2=C/C(=C/c3ccc(Br)cc3)C(=O)N2CCc2ccc(S(N)(=O)=O)cc2)cc1,106%
12,COc1ccc(C(=O)/C=C/c2ccccn2)c(O)c1,72.2%
13,Cc1cc(C)c(S(=O)(=O)/N=c2/n(-c3ccccc3)nc3n2CCN3C2=NCCN2)c(C)c1,58%
14,Cc1ccc(S(=O)(=O)n2cc(C(=O)C(=O)N3CCCCC3)c3ccccc32)cc1,88.3%
15,COc1cc(C)cc2oc3oc(=N)c(C(=O)c4ccccc4)cc3c(=O)c12,108%
16,COc1ccc(OC)c([N+](=O)[O-])c1C(=O)CNC(C)=O,109%
17,Cc1ccc(S(=O)(=O)N/N=C2\CC3CCC2(C)C3(C)C)cc1 (centres undefined),108%
18,O=C(N=c1n(-c2ccccc2)nc2n1CCN2C1=NCCN1C(=O)c1ccc(Cl)cc1)c1ccc(Cl)cc1,59.7%
19,O=C(NCc1ccc(Cn2c(=O)sn(-c3ccccc3)c2=O)cc1)OCc1ccc2c(Br)cc(Br)c(O)c2n1,-66.6% (active)

row,SMILES,growth
1,Cc1nc(Cl)c2c(n1)N(C)c1ccc(Cl)cc1C(C)C2 (centres undefined),83.8%
2,C=C(C)[C@@H]1CC[C@]2(COCCC#N)CC[C@]3(C)[C@H](CC[C@@H]4[C@@](C)(CCCNCCC#N)[C@H](C(=C)C)CC[C@]43C)[C@@H]12,2.94% [100 µM] (active)
3,O=C(Nc1cccc(F)c1)c1cc(=O)[nH]c2cc(Br)ccc12,9.92% (active)
4,O=C(NCCCNC(=O)OCc1ccc2c(Br)cc(Br)c(O)c2n1)OCc1ccc2c(Br)cc(Br)c(O)c2n1,-73% (active)
5,COc1ccc(OC)c(NC=O)c1,99.4%
6,CCN(CCNc1ccc(C)c2sc3cc(Cl)ccc3c(=O)c12)CC(C)O (centres undefined),-28.5% (active)
7,CN(C)c1ccc(-c2ccc(-c3ccc(C(=N)N)cc3)s2)cc1,-65.6% (active)
8,CC(=O)OC[C@]12CC[C@@H]([C@@H](C)C(N)=O)[C@@H]1[C@H]1CC[C@@H]3[C@@]4(C)CC[C@H](OC(C)=O)C(C)(C)[C@@H]4CC[C@@]3(C)[C@]1(C)CC2,-77.7% [100 µM] (active)
9,O=C(Nc1ccccc1)Nc1ccc(C(=O)/C=C/c2ccc(N3CCCC3)cc2)cc1,69.5%
10,C#C[C@]1(O)CC[C@H]2[C@@H]3CC=C4c5nc(Nc6ccccn6)sc5CC[C@]4(C)[C@H]3CC[C@@]21C,16.9%
11,Cn1cc(-c2nnc(-c3cn(C)c4ncccc34)o2)c2ccccc21,12.1%
12,O=C1C(Cl)=C(Nc2ccc3cn[nH]c3c2)C(=O)c2ccccc21,-66.9% (active)
13,COc1cc(/C=C/C(=O)/C=C/c2ccc(-n3ccnc3C)cc2)ccc1O,-42.9% (active)
14,Nc1cc(Cl)cc2cccnc12,101%
15,CN(C)CCOc1ccc(/C(=C(/CCCl)c2ccccc2)c2ccccc2)cc1,-78.8% (active)
16,Nc1cc(N)c(N=Nc2ccc(S(=O)(=O)O)cc2)cc1N=Nc1ccc(-c2ccc(N=Nc3ccc(O)c(C(=O)O)c3)cc2)cc1,103%
17,Cn1cc(-c2noc(-c3cn(C)c4ncc(F)cc34)n2)c2ccccc21,66.1%
18,Nc1ccc(NC(=O)c2ccccc2)c2c1C(=O)c1ccccc1C2=O,104%

# System: SNB-75 CNS
# Test: as above
# Conditions: 10 µM unless noted
row,SMILES,growth
1,COc1ccc2c(c1)c(-c1noc(-c3cn(C)c4ncc(F)cc34)n1)cn2C,94.9%
2,O=C(N/N=C\c1cc(Cl)ccc1O)N/N=C/c1cc(Cl)ccc1O,39.8%
3,O=C(O)c1ccccc1C(F)(F)F,77.1%
4,CS(=O)(=O)c1cccnn1,48.9%
5,O=C(Nc1ccc(Oc2ccc(F)cc2)c(Cl)c1)c1cccnn1,87.8%
6,CCC(Br)(CC)C(=O)c1ccc(OCC(=O)O)c(Cl)c1Cl,92.7%
7,NC(=O)c1cccc(-c2ccc(S(=O)(=O)Nc3ccc4c(c3)N(C(=O)C3CC3)CCC4)cc2)c1,11.9%
8,C#CCC(C(=O)OCC)C(=O)OCC,90.5%
9,O=[N+]([O-])c1cc(CCl)ccc1OCCBr,86.6%
10,O=C(O)c1cn(C2CC2)c2cc(N3CCN(Cc4cc(Cl)ccc4O)CC3)c(F)cc2c1=O,67.6%
11,Cc1ccc(C2=C/C(=C/c3ccc(Br)cc3)C(=O)N2CCc2ccc(S(N)(=O)=O)cc2)cc1,60.9%
12,COc1ccc(C(=O)/C=C/c2ccccn2)c(O)c1,78.1%
13,Cc1cc(C)c(S(=O)(=O)/N=c2/n(-c3ccccc3)nc3n2CCN3C2=NCCN2)c(C)c1,74.3%
14,Cc1ccc(S(=O)(=O)n2cc(C(=O)C(=O)N3CCCCC3)c3ccccc32)cc1,73.8%
15,COc1cc(C)cc2oc3oc(=N)c(C(=O)c4ccccc4)cc3c(=O)c12,86.2%
16,COc1ccc(OC)c([N+](=O)[O-])c1C(=O)CNC(C)=O,107%
17,Cc1ccc(S(=O)(=O)N/N=C2\CC3CCC2(C)C3(C)C)cc1 (centres undefined),81.8%
18,O=C(N=c1n(-c2ccccc2)nc2n1CCN2C1=NCCN1C(=O)c1ccc(Cl)cc1)c1ccc(Cl)cc1,68.8%
19,O=C(NCc1ccc(Cn2c(=O)sn(-c3ccccc3)c2=O)cc1)OCc1ccc2c(Br)cc(Br)c(O)c2n1,-93.8% (active)

row,SMILES,growth
1,Cc1nc(Cl)c2c(n1)N(C)c1ccc(Cl)cc1C(C)C2 (centres undefined),66.1%
2,C=C(C)[C@@H]1CC[C@]2(COCCC#N)CC[C@]3(C)[C@H](CC[C@@H]4[C@@](C)(CCCNCCC#N)[C@H](C(=C)C)CC[C@]43C)[C@@H]12,40.8% [100 µM]
3,O=C(Nc1cccc(F)c1)c1cc(=O)[nH]c2cc(Br)ccc12,43.7%
4,O=C(NCCCNC(=O)OCc1ccc2c(Br)cc(Br)c(O)c2n1)OCc1ccc2c(Br)cc(Br)c(O)c2n1,-87.6% (active)
5,COc1ccc(OC)c(NC=O)c1,100%
6,CCN(CCNc1ccc(C)c2sc3cc(Cl)ccc3c(=O)c12)CC(C)O (centres undefined),66.5%
7,CN(C)c1ccc(-c2ccc(-c3ccc(C(=N)N)cc3)s2)cc1,97.6%
8,CC(=O)OC[C@]12CC[C@@H]([C@@H](C)C(N)=O)[C@@H]1[C@H]1CC[C@@H]3[C@@]4(C)CC[C@H](OC(C)=O)C(C)(C)[C@@H]4CC[C@@]3(C)[C@]1(C)CC2,-47.8% [100 µM] (active)
9,O=C(Nc1ccccc1)Nc1ccc(C(=O)/C=C/c2ccc(N3CCCC3)cc2)cc1,41%
10,C#C[C@]1(O)CC[C@H]2[C@@H]3CC=C4c5nc(Nc6ccccn6)sc5CC[C@]4(C)[C@H]3CC[C@@]21C,-42.4% (active)
11,Cn1cc(-c2nnc(-c3cn(C)c4ncccc34)o2)c2ccccc21,-18.3% (active)
12,O=C1C(Cl)=C(Nc2ccc3cn[nH]c3c2)C(=O)c2ccccc21,-84.5% (active)
13,COc1cc(/C=C/C(=O)/C=C/c2ccc(-n3ccnc3C)cc2)ccc1O,76.4%
14,Nc1cc(Cl)cc2cccnc12,79.9%
15,CN(C)CCOc1ccc(/C(=C(/CCCl)c2ccccc2)c2ccccc2)cc1,36.8%
16,Nc1cc(N)c(N=Nc2ccc(S(=O)(=O)O)cc2)cc1N=Nc1ccc(-c2ccc(N=Nc3ccc(O)c(C(=O)O)c3)cc2)cc1,98.9%
17,Cn1cc(-c2noc(-c3cn(C)c4ncc(F)cc34)n2)c2ccccc21,1.91% (active)
18,Nc1ccc(NC(=O)c2ccccc2)c2c1C(=O)c1ccccc1C2=O,76%
